The text below walks through data of PubChem BioAssay (NCATS).

Each structure is given as a SMILES string. Records with an inconclusive call do not appear. Values without a mark were called inactive. Calls of active or inactive are those of the source. Calls follow the shape of the dose curve; as a rule, active = well fitted curve in the direction sought with a large enough effect; inconclusive = small, poorly fitted or top-dose-only effect, or another doubt; inactive = no such curve, though single readings can be large; an effect the other way counts as inactive or inconclusive.

Assay [1] deals with Aldehyde dehydrogenase, mitochondrial (Homo sapiens) (UniProt P05091). In words: qHTS for Inhibitors of the Aldehyde Dehydrogenase Family (ALDH2) Primary screen (AID 2061308).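 Also: plate controls were vehicle for no effect and reference inhibitor for full effect; nearly all actives have a fitted effect of over 55% in size.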
In assay [2] the target is Retinaldehyde dehydrogenase 3 (Homo sapiens) (UniProt P47895). The assay is described as follows: qHTS for Inhibitors of the Aldehyde Dehydrogenase Family (ALDH1A3) Primary screen (AID 2061315).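 Also: plate controls were DMSO vehicle for no effect and reference inhibitor for full effect.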 For orientation: Quantitative high-throughput screening tests each substance at several concentrations.

Regarding `COC1=CC(=O)C[C@@H](C)[C@@]12Oc1c(Cl)c(OC)cc(OC)c1C2=O`, the Potency entry in assay [1] and in assay [2] was “inactive” in each case.

As for `Cc1cc(C)nc(NC(=S)N2CCN(c3cncnc3)CC2)c1`, the Potency entry in assay [1] and in assay [2] was “inactive” throughout.

`COc1ccc(N2Cc3cccc(C(=O)O)c3C2=O)cc1OC`: the Potency result in assay [1] and in assay [2] was “inactive” each time.

Take `CCCn1c(-c2ccc(F)cc2)nc2c(NCCCN3CCCCC3C)nc(C)nc21` (stereo not given): the Potency entry in assay [1] and in assay [2] was “inactive” each time.

For `CCc1cccc(Nc2nn3c(=O)c4ccccc4nc3s2)c1`, the Potency entry in assay [1] and in assay [2] was “inactive” each time.

Take `Cc1ccc(CNc2ncnc3ccc(-c4ccc(C(=O)N(C)C)o4)cc23)o1`: the Potency result in assay [1] and in assay [2] was “inactive” each time.

As for `O=C(Nc1ccc(Br)c(Br)c1)Nc1nnc(-c2cccnc2)s1`, the Potency entry in assay [1] and in assay [2] was “inactive” in each case.

`O=C1CCCC2=C1C(c1ccncc1Cl)N=C(Nc1nc3ccccc3o1)N2` (stereo not given): the Potency entry in assay [1] and in assay [2] was “inactive” in each case.

In the case of `CC[C@H](C)[C@H](NC(=O)[C@H]([C@@H](C)CC)N(C)C(C)=O)C(=O)N[C@H](C(=O)N[C@@H](CC(C)C)C(=O)[C@@]1(C)CO1)[C@@H](C)O`, the Potency entry in assay [1] and in assay [2] was “inactive” each time.

Consider `O=C(Nc1nc(-c2ccccc2)cs1)c1ccncc1NS(=O)(=O)c1ccc(F)cc1`, for which the Potency result in assay [1] and in assay [2] was “inactive” each time.

Regarding `O=[S+]([O-])(c1ccc2c(c1)OCCO2)N1CCN([S+](=O)([O-])c2cc(Cl)ccc2F)CC1`, the Potency entry in assay [1] and in assay [2] was “inactive” in each case.

Consider `CC(=O)O[C@H]1CC(C)(C)CC2[C@]13CO[C@@]21CCC2[C@@]4(C)CC[C@H](O[C@@H]5OC[C@H](O[C@@H]6O[C@H](CO)[C@@H](O)[C@H](O)[C@H]6O[C@@H]6OC[C@@H](O[C@@H]7O[C@H](CO)[C@@H](O)[C@H](O)[C@H]7O)[C@H](O)[C@H]6O)[C@H](O)[C@H]5O[C@@H]5O[C@H](CO)[C@@H](O)[C@H](O)[C@H]5O)[C@@](C)(CO)C4CC[C@@]2(C)[C@]1(C)C[C@H]3O` (stereo not given in full), for which the activity change, negative = inhibition is 0.34% [at 11.2 µM] in assay [1] and 11.1% [at 11.2 µM] in assay [2].

Turning to `COc1ccc2nc(-c3ccc(F)cc3Cl)sc2c1`, the Potency entry in assay [1] and in assay [2] was “inactive” each time.

`FC(F)(F)c1ccccc1-c1nccc(NCc2ccc(-c3cccnc3)cc2)n1`: the Potency result in assay [1] and in assay [2] was “inactive” in each case.

Take `COc1cccc(C2c3c(ncn(Cc4cccs4)c3=N)Oc3ccc4ccccc4c32)c1` (stereo not given): the Potency result in assay [1] and in assay [2] was “inactive” in each case.

With `NC(=O)C1CCN(c2nc(-c3cccc(N)c3)cs2)CC1`, the Potency result in assay [1] and in assay [2] was “inactive” throughout.

As to `CC1OC2OC3C(OCC(O)C3O)OC(=O)C34CCC(C)(C)CC3C3=CCC5C6(C)CC(O)C(OC7OC(CO)C(O)C(O)C7OC7OCC(OC(=O)CC(C)(O)CC(=O)OC1C(OC1OCC(O)C(O)C1O)C2O)C(O)C7O)C(C)(CO)C6CCC5(C)C3(C)CC4O` (stereo not given), the Potency result in assay [1] and in assay [2] was “inactive” in each case.

`NC(=O)c1ccc(-c2noc(-c3cccc(Cl)c3)n2)cc1`: the Potency entry in assay [1] and in assay [2] was “inactive” each time.

Take `Cc1ccc2nsnc2c1S(=O)(=O)Nc1cccc2cccnc12`: the Potency entry in assay [1] and in assay [2] was “inactive” in each case.

On to `Cc1ccc(-c2cc(C(=O)NCc3ccc(S(N)(=O)=O)cc3)c3ccccc3n2)cc1C`, for which the Potency entry in assay [1] and in assay [2] was “inactive” in each case.

Regarding `C=CCNc1oc(-c2cccc(F)c2)nc1C#N`, the Potency entry in assay [1] and in assay [2] was “inactive” throughout.

Take `CCCn1c(-c2ccc(F)cc2)nc2c(NCCCN(CC)CC)nc(C)nc21`: the Potency entry in assay [1] and in assay [2] was “inactive” in each case.

With `CCCn1c(C)nc2c(N3CCN(C)CC3)nc(C)nc21`, the Potency result in assay [1] and in assay [2] was “inactive” in each case.

For `Cc1cc(C)nc(NC(=S)N2CCN(S(=O)(=O)c3cccc(C(F)(F)F)c3)CC2)c1`, the Potency result in assay [1] and in assay [2] was “inactive” each time.

For the compound `CC(=O)Nc1sc2c(c1-c1ccc(C)cc1)CCNC2`, the Potency entry in assay [1] and in assay [2] was “inactive” each time.

Take `COc1cccc(C2c3c(ncn(-c4ccccc4C(C)(C)C)c3=N)Oc3ccc4ccccc4c32)c1` (stereo not given): the Potency entry in assay [1] and in assay [2] was “inactive” in each case.

As to `N#Cc1nc(Nc2cc(F)cc(F)c2)c2ncn(CCO)c2n1`, the Potency entry in assay [1] and in assay [2] was “inactive” in each case.

On to `N#Cc1ccc(NS(=O)(=O)c2ccc3c(c2)CCC(=O)N3)cc1`, for which the Potency entry in assay [1] and in assay [2] was “inactive” each time.

Regarding `N#Cc1nc(-c2cccc3ccccc23)oc1NCC#CCOC(=O)c1cccs1`, the Potency result in assay [1] and in assay [2] was “inactive” each time.

Turning to `O=C(OCC#CCSc1nnc(-c2cccc3ccccc23)o1)c1sc(Cl)c(Cl)c1Cl`, the Potency entry in assay [1] and in assay [2] was “inactive” throughout.

As to `Cc1ccccc1C(=O)N1CCc2cc(-c3nc(NC(=O)Cc4ccccc4)sc3C)ccc21`, the Potency entry in assay [1] and in assay [2] was “inactive” each time.

For the compound `Clc1ccccc1-c1ccc2ncnc(NCc3cccs3)c2c1`, the Potency entry in assay [1] and in assay [2] was “inactive” each time.

On to `Oc1ccc(CNCc2ccc3c(c2)OCO3)c2cccnc12`, for which the Potency entry in assay [1] and in assay [2] was “inactive” each time.

Take `Cc1ccc(OCCn2c(CCNCC3CCCCC3)nc3ccccc32)cc1`: the Potency entry in assay [1] and in assay [2] was “inactive” each time.

For the compound `CCCN(Cc1cccs1)c1ncnc2ccc(-c3ccc4c(c3)OCO4)cc12`, the Potency entry in assay [1] and in assay [2] was “inactive” throughout.

With `CC(C)N1Cc2ccc(Nc3nn4c(=O)c5ccccc5nc4s3)cc2C1`, the Potency entry in assay [1] and in assay [2] was “inactive” each time.

Take `Cc1cccc(CNc2ncnc3ccc(-c4ccccc4Cl)cc23)c1`: the Potency result in assay [1] and in assay [2] was “inactive” in each case.

Consider `Cc1ccc(OCCn2c(CCNC(=O)c3cc([N+](=O)[O-])ccc3[N+](=O)[O-])nc3ccccc32)cc1`, for which the Potency result in assay [1] and in assay [2] was “inactive” each time.

Regarding `CCOc1ccc(CCNC(=O)c2cc3sccc3n2CCN2CCOCC2)cc1OCC`, the Potency result in assay [1] and in assay [2] was “inactive” throughout.

As to `N#Cc1nc(Nc2cc(F)cc(F)c2)c2ncn(CCN3CCCC3)c2n1`, the Potency entry in assay [1] and in assay [2] was “inactive” in each case.
